Assay outcomes deposited in PubChem BioAssay by several laboratories.
SK-BR-3 tox 24h = SK-BR-3 proliferation inhibitors | SK-BR-3 viability, CellTiter-Glo ATP luminescence, 24 h; hits give low values | viability, % at 10 µM | hit rate 0.47% among 41,000 | AID 847;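 active = viability at or below the median of all test compounds minus 3 SD, in both replicates if run twice, cut at about 45% in these data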;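 also: 100% = median untreated cell wells and 0% = median positive control drug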
HER2 expr 66K = Her2 kinase expression inhibition; P04626; SKBR-3 HER2 protein level, AlphaScreen, 18-24 h; hits give low values; HER2 level % of control, % at 10 µM; hit rate 0.69% among 65,000; AID 645;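 active = HER2 level under 5% of the carrier-only control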;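 also: 100% = DMSO carrier and 0% = 500 nM PU-H71 HSP90 inhibitor; lower value means stronger loss of Her2 protein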
S1P1 ag-PAM = S1P1 (human) agonism or agonism potentiation; hit rate 0.57% among 56,000; S1P1 CRE-bla cells, forskolin, beta-lactamase FRET, potentiator mode; S1P1 agonist co-added at EC20, 2 nM; 100% = saturating reference agonist, 0% = basal; P21453; activation, % at 9.5 µM;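 active = activation above a cutoff set at the mean activation of all tested compounds plus 3 SD, cut at about 54% in these data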;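 also: forskolin at 4 µM as EC80 and the EC20 agonist is SEW2871; 100% = SEW2871 at its EC100 plus forskolin at EC80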
Target sequence (P21453 whole entry, looked up): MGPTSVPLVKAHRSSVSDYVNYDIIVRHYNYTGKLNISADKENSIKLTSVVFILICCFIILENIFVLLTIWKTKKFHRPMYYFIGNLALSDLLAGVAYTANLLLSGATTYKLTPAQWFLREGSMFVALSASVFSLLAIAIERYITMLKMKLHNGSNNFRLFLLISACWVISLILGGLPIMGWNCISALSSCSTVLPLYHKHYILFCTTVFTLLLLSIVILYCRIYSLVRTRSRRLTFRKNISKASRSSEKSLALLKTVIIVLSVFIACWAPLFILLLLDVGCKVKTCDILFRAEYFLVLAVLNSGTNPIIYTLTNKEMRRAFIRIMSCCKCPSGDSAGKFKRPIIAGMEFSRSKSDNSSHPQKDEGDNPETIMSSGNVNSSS
TNAP act mid DEA = activates human TNAP at intermediate phosphate acceptor concentration; P05186; purified TNAP, CDP-star luminescence, 100 mM DEA, 30 min; hits give high values; scale: 0 levamisole-inhibited, 1 vehicle-only enzyme; activation factor at 20 µM; 64,000 tested, under 10 active; AID 813;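 active = activation factor of at least 2 at 20 µM, relative to controls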
Hsp90 inh = displaces geldanamycin probe from tumor Hsp90; hit rate 0.35% among 64,000; inhibition, % at 30 µM; P07900; NCI-N417 lysate Hsp90, Cy3B-geldanamycin FP displacement;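 active = inhibition above 50%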;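 also: 0% = tracer plus lysate wells and 100% = tracer alone without lysate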
BAP1 inh = inhibitors of human BAP1 deubiquitinase. Q92560. recombinant BAP1, Ub-AMC hydrolysis fluorescence kinetic; hits give low values. activity remaining (% of control), % at 20 µM. hit rate 0.48% among 72,000. AID 436;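 active = activity remaining at or below 50% of control, provided the compound also passes the data quality filters; inactive = the rest, including low values that fail the filters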;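 also: 100% = DMSO wells rate and 0% = substrate alone blank rate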
* = called active by the depositor; ? = inconclusive; . = no result given. Rows were chosen to be rich in hits. Some 1.9% of all compounds tested hit in one or more screens of this group.

SMILES	SK-BR-3 tox 24h	HER2 expr 66K	S1P1 ag-PAM	TNAP act mid DEA	Hsp90 inh	BAP1 inh
COc1ccc(C(c2c(O)ccc3ccccc23)N2CCOCC2)c(OC)c1 (stereo unspecified)	67.1	42.4	110.2*	1.1	2.1	.
COc1cccc(Nc2nnc(SCC(=O)N3CCOCC3)s2)c1	.	115.8	9.0	0.9	1.2	96.3
COc1ccc(-c2nc(-c3ccncc3)no2)cc1OC	.	96.1	106.5*	1	-3.5	74.5
COc1cccc(NC(=O)N2CCCC2C(=O)NC2CC2)c1 (stereo unspecified)	111.4	110.1	-4.1	0.9	1.8	106.9
C=CCN=C(NC#N)SCc1ccccc1Cl	66.4	-4.6*	5.0	0.9	4.8	85.4
O=C(COc1ccccc1)Nc1ccc(S(=O)(=O)NCc2ccco2)cc1	92.5	85.8	-19.4	0.9	-5.3	108.8
CC(C)(C)OC(=O)N[C@@H](Cc1ccccc1)c1nnc(S(=O)(=O)Cc2ccccc2)o1	97.9	80.8	85.9*	0.9	-1.6	110.3
CCc1ccc2[nH]c(=O)c(CN(Cc3ccc4c(c3)OCO4)Cc3nnnn3C3CCCC3)cc2c1	90.0	62.8	-24.3	0.9	3.1	.
CCCc1cc(C(=O)Cc2ccc(F)cc2)c(O)cc1O	16.2*	-11.6*	13.8	1	5.4	72.5
COc1ccc([C@@H]2[C@H]3CN(C(C)=O)CC=C3C(C#N)=C(N)C2(C#N)C#N)c2ccccc12	80.9	-0.8*	21.6	1	-10.1	96.4
COc1ccc(CCNC(=O)CN(C)S(=O)(=O)c2cccs2)cc1OC	.	78.6	.	0.9	-0.8	90.7
Cc1ccc2nsnc2c1S(=O)(=O)N1CCN(C(=O)C2CCCO2)CC1 (stereo unspecified)	36.8*	140.1	-2.4	1	-3.1	73.3
CCn1c2ccccc2c2cc(C3C(C#N)=C(N)Oc4n[nH]c(COC)c43)ccc21 (stereo unspecified)	?	-23.8*	.	1	-13.9	77.1
CCOc1cc(-c2noc(-c3ccncc3)n2)cc(Br)c1OC	29.4*	96.4	33.3	1	1.9	95.1
COC(=O)CSc1nnc(-c2cnccn2)n1C	88.2	91.1	1.6	0.9	0.1	102.1
Clc1ccc(-c2nnc(-c3ccccc3)o2)c(Cl)c1	.	-25.8*	-7.5	1	1.6	109.9
COc1ccc(N2CCN(Cc3cc(=O)oc4c3ccc3ccccc34)CC2)cc1	86.5	82.5	1.4	0.9	-6.3	47.5*
COC(=O)CC1=C(C(=O)OC)C(c2ccc3c(c2Cl)OCO3)C(C#N)=C(N)O1 (stereo unspecified)	82.2	-21.6*	-7.7	0.9	-6.8	74.3
CC(=O)N1CCc2cc(Br)cc(S(=O)(=O)N3CCN(C(=O)c4ccco4)CC3)c21	70.6	112.1	20.5	1	-3.1	101.8
COc1ccc(-c2nnc(-c3ccc(Br)o3)o2)cc1OC	.	187.7	10.5	0.7	-0.6	89.9
COC(=O)c1cn(C)c2ccc(S(=O)(=O)N3CCCCC3)cc2c1=O	.	139.2	-22.5	0.9	-4.4	98.9
CCC(=O)N1c2ccc(S(=O)(=O)CCC(=O)N3CCn4c3nc3ccccc34)cc2CC1C (stereo unspecified)	.	-14.5*	-23.6	0.9	0.9	91.3
O=C(NCCCn1ccnc1)c1cc(S(=O)(=O)N2CCOCC2)c(Cl)cc1Cl	93.0	-32.4*	.	0.9	.	.
Cc1noc(C)c1C(=O)NC1CCCc2ccccc21 (stereo unspecified)	102.5	78.3	2.4	1	-5.1	90.4
Oc1ccc(-c2[nH]ncc2Oc2ccccc2)c(O)c1O	.	.	.	.	.	81.5
SMILES	SK-BR-3 tox 24h	HER2 expr 66K	S1P1 ag-PAM	TNAP act mid DEA	Hsp90 inh	BAP1 inh
CCC(C)[C@@H](NC(=O)OC(C)(C)C)c1nnc(S(=O)(=O)Cc2cccc(C)c2)o1 (stereo partly specified)	20.8*	-17.3*	40.6	1	-1.9	109.5
COn1c(C)c(C(C)=O)c2c3nonc3ccc21	107.7	86.5	-10.7	0.8	-5.2	94.5
CCCc1ccc(OCc2nc(-c3ccc(NC(=O)c4ccco4)cc3)no2)cc1	93.7	92.4	94.4*	0.9	-7.2	.
Cc1cc(C(=O)CSc2nnc(-c3ccco3)o2)c(C)n1-c1ccc2c(c1)OCCO2	.	109.8	62.3*	0.9	-9.9	.
COCC(C)n1c(C)cc(C(=O)COC(=O)c2c(C)nn(-c3ccccc3)c2C)c1C (stereo unspecified)	.	96.5	-5.9	1	-8.0	100.4
Cc1ccc(S(=O)(=O)CCC(=O)c2ccc(O)cc2O)cc1	96.1	-7.3*	15.9	0.9	1.6	129.4
CCN(CC(=O)Nc1ccc2c(c1)OCCO2)c1nc(-c2cccnc2)nc2ccccc12	.	96.0	-45.9	0.9	-12.9	89.2
CCCSc1nc(O)c(C2OC(=O)c3c2ccc(OC)c3OC)c(=O)n1C (stereo unspecified)	97.9	102.8	0.7	0.9	1.6	107.3
O=C(Nc1ccccc1-c1ccccc1)NC1CCN(C(=O)N2CCOCC2)CC1	99.4	105.8	-1.2	0.9	2.2	100.3
O=C(O)Cc1ccc(O)c(O)c1	.	.	.	.	34.7	91.0
c1ccc(CNC2=NCCC2)nc1	.	-27.4*	9.8	0.9	0.2	105.2
CCOC(=O)N1CCN(C(=O)CN(C2CCCCC2)S(=O)(=O)c2ccc(F)cc2)CC1	99.8	37.6	.	0.9	-3.7	104.4
CCOC(=O)C1=C(C)OC(N)=C(C#N)C1c1ccc(OC)c(C)c1OC (stereo unspecified)	.	119.4	-16.6	0.9	-3.4	96.9
COc1ccc(CCNc2ncnc3c2oc2ccccc23)cc1OC	70.2	57.0	115.5*	0.9	-4.4	94.1
CCOC(=O)c1c(NC(=O)c2cccc(Cl)c2)sc(C)c1C	.	.	.	.	.	113.0
Cc1cc2nnc(SC(C)C#N)n2c2ccccc12 (stereo unspecified)	.	-27.7*	6.4	1	-4.7	111.8
COc1ccccc1-c1c(C)nn2c(N3CCCCCC3)cc(C)nc12	.	23.9	-25.8	1	-0.3	96.3
O=C(CSc1ccc2nnc(-c3cccnc3)n2n1)NCc1ccc2c(c1)OCO2	.	-16.9*	6.7	1	-3.3	95.9
CCC(C)NC(=O)c1cnn2c1NC(c1ccc3c(c1)OCO3)CC2C(F)(F)F (stereo unspecified)	73.4	-28.9*	-47.1	0.9	0.5	99.7
CCOC(=O)c1c(NC(=O)CSc2nnc(-c3cccnc3)o2)sc(C)c1C	85.1	105.1	-7.2	0.9	1.3	144.3
CC(C)Oc1cc(O)c2c(=O)c(-c3ccc(O)cc3)coc2c1	.	82.3	106.9*	0.9	-5.1	101.7
O=C(Nc1nccs1)c1ccccc1Cl	.	.	.	.	.	114.4
Cc1cccc(NC(=O)Cn2nnc(-c3cccs3)n2)c1C	102.2	113.8	11.5	0.9	53.8*	101.7
